Source: PubChem BioAssay (NCATS)
Several values for one entry are separate records, joined by “and”; a condition that tells them apart may be missing. Equal entries are not always repeated. Activity calls are given as the source filed them. The call rests on the fitted dose curve; in most records, active means well fitted activation curve with a large enough effect; inconclusive means small, poorly fitted or top-dose-only effect; inactive means no such curve, though single readings can be large or run the other way.

Target: Cytochrome P450 3A4 (Homo sapiens) (UniProt P08684)
Assay: qHTS Assay for Activators of Cytochrome P450 3A4 (AID 885); further: nearly all actives have a fitted effect of over 65% in size
Conditions: recombinant CYP3A4, Luciferin-PPXE luminescence, 60 min; series mostly up to 57.1 µM
Summary of the method: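 CYP3A4 activity: Luciferin-PPXE O-dealkylation, 25uM substrate, 200mM KPO4, RT throughout. Read-out is luciferase luminescence; higher values reflect activation.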

Chain of Cytochrome P450 3A4 (Homo sapiens) (P08684 whole entry, looked up): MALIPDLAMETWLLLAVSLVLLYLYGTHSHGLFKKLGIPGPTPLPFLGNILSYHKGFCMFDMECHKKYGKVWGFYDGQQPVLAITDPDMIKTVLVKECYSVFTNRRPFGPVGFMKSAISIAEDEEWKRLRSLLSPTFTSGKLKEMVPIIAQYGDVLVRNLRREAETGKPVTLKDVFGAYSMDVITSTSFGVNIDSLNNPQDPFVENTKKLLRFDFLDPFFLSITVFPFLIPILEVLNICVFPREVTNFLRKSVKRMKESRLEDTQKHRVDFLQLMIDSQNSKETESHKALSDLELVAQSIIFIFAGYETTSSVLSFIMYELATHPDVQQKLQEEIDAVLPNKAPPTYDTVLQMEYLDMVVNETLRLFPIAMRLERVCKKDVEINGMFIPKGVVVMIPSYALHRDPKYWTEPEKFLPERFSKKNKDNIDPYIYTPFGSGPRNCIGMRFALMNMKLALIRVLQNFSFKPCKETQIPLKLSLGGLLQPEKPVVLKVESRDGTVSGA

Potency, inactive:
CCC1=C(OC(=O)N(CC)CC)N2C(=O)OC(=NCC(=O)OC)[C@]2(Cc2ccccc2)[C@H]2C1=CC[C@H]1C(=O)N(c3ccccc3)C(=O)[C@H]12
COC(=O)[C@@H]1C[C@@]2(O)[C@@H](O)[C@@H](O)[C@@H](O)C[C@H]2N1Cc1ccc(C(C)(C)C)cc1
COC(=O)c1cccc(C23CC4(C2)[C@H](CN(Cc2ccc(C(F)(F)F)cc2)[C@@H]4c2ccccc2)C3c2ccccc2)c1 (stereo partly specified)
CCC1=C2CC[C@H]3C(=O)N(C)C(=O)[C@H]3[C@H]2[C@@]2(Cc3ccccc3)C(=NCCc3c[nH]c4ccccc34)OC(=O)N2C1=O
COC(=O)[C@@H]1C[C@H]2CC[C@H](O)C[C@H]2N1Cc1ccc(Cl)cc1
COCCN=C1OC(=O)N2C(=O)C3=C4C(C[C@H]5C(=O)N(c6ccccc6)C(=O)[C@H]5[C@H]4[C@@]12Cc1ccccc1)[C@H]1C(=O)N(c2ccccc2)C(=O)[C@H]1[C@H]3C (stereo partly specified)
CN1C[C@@H]2C(c3ccccc3)C3(c4cccnc4)CC2(C3)[C@H]1c1ccccc1 (stereo partly specified)
CCC1=C2CC[C@H]3C(=O)N(c4ccccc4)C(=O)[C@H]3[C@H]2[C@@]2(Cc3ccccc3)C(=NCC3CC3)OC(=O)N2C1=O

Activity change, positive = activation, inactive:
CCCCC#CC1C=CC(Oc2cc(OC)c(OC)c(OC)c2)C(COC(=O)OCC)O1 (stereo unspecified) -83.6% [at 11.4 µM]
CO[C@H]1COC(=O)[C@@H](Cc2ccccc2)NC(=O)[C@@H](C)COC(=O)CCC[C@@H]1C -63.9% [at 11.4 µM]
Cc1ccc(/C=C/C2=CC3(C)CC2(C)C(c2ccc(C)cc2)CC3=O)cc1 (stereo unspecified) -95.3% [at 11.4 µM]
C=C(C)C(O)/C=C/c1ccc(C)cc1 (stereo unspecified) -72.8% [at 11.4 µM]
COCOc1ccc(Br)cc1C(=O)[C@H]1O[C@H]1c1cccc(OC)c1 -113% [at 11.4 µM]
C=CCOC(=O)C(C(C)=O)C(NC(=O)OC)c1ccc(Cl)cc1 (stereo unspecified) -107% [at 11.4 µM]
COc1cccc([C@@H]2Oc3ccc(OC)cc3/C(=N/O[C@@H](C)CN3CCCc4nc(C)c(C)cc43)[C@@H]2O)c1 -92.2% [at 11.4 µM]
C/C(CCC(=O)OC[C@@H]1O[C@H](C#Cc2ccccc2)C=C[C@@H]1Oc1ccc(C)cc1)=N/O[C@@H](C)CN1CCCCc2nc(C)c(C)cc21 -94.6% [at 11.4 µM]
CCCNC(=O)OC[C@@H]1O[C@H](CCO/N=C\[C@@H](C)[C@H](OCc2ccccc2)C(C)C)C=C[C@@H]1Oc1ccc(OC)cc1 -83.7% [at 11.4 µM]
CCOC(c1cc(OC)cc([N+](=O)[O-])c1OC)C(C)C(OC)[C@@H](C)/C=C/CC(=O)OC (stereo partly specified) -78.6% [at 11.4 µM]
COC(=O)C/C=C\[C@@H](C)[C@@H](/C=N\OCC[C@H]1C=C[C@H](OC(C)=O)[C@@H](COC(C)=O)O1)NS(=O)(=O)c1ccc(C)cc1 -95.4% [at 11.4 µM]
C/C(CCC(=O)OC[C@@H]1O[C@H](C#Cc2ccccc2)C=C[C@@H]1Oc1ccc(C)cc1)=N/OC[C@@H](O)COCc1ccco1 -90.6% [at 11.4 µM]
O=C(/C=C\c1ccc2c(c1)OCO2)c1ccc(F)cc1 -89.5% [at 11.4 µM]
CO[C@H]1COC(=O)C/C=C\[C@H](C)[C@@H](NS(=O)(=O)c2ccc(C)cc2)COC(=O)C/C=C\[C@@H]1C -67.8% [at 11.4 µM] and -95.2% [at 11.4 µM]
CCCNC(=O)OC[C@@H]1O[C@H](CCO/N=C2\c3cc(OC)ccc3O[C@H](c3cccc(OC)c3)[C@H]2O)C=C[C@@H]1Oc1ccc(OC)cc1 -120% [at 11.4 µM]
CO[C@H]1COC(=O)C/C=C\[C@H](C)[C@@H](NS(=O)(=O)c2ccc(C)cc2)COC(=O)CCC[C@@H]1C -92.6% [at 11.4 µM]
COc1cccc([C@H]2Oc3ccc(OC)cc3/C(=N\O[C@@H]3O[C@H](COC(C)=O)[C@H](OC(C)=O)[C@H](OC(C)=O)[C@H]3OC(C)=O)[C@@H]2O)c1 -77% [at 11.4 µM]
C=CC[C@@H]1C=C[C@H](O/N=C(\C)CCN2CCCCc3nc(C)c(C)cc32)[C@H](CO)O1 -81.7% [at 11.4 µM]
